Assay outcomes from PubChem BioAssay.
A selection: hits, their analogues and other compounds. The true share with any hit is near 19%.
IL-1B inflam inh – inhibitors of inflammasome signaling (IL-1 beta secretion); AID 743279; activity change, % at 57.5 µM; 4.7% of 360,000 active; THP-1 LPS/ATP IL-1B secretion, AlphaLISA, 16 h; active compounds read low; in the data active means activity change below about -50%; inconclusive means mostly about -30% to -49%
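Secreted IL-1B measured by AlphaLISA bead assay after 16 h compound exposure of THP-1 cells; compounds (final up to 57.5 uM) added 1 h before LPS (250 ng/mL) and ATP (1.25 mM) stimulation; lower signal means less secretion.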
DT40 TDP1 CPT – DT40-hTDP1 cell growth loss with CPT; chicken DT40 Tdp1-/-;hTDP1 cells + 20 nM CPT, ATP luminescence, 48 h; 12% of 420,000 active; Potency, µM (series often up to 46.2 µM), inactives show at the highest dose activity change, negative = growth inhibition, usual class: inhibitors; further: potency means the concentration at half of the fitted maximal effect; nearly all actives have a fitted effect of over 55% in size
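Chicken DT40 Tdp1-/- cells complemented with human TDP1, 400 cells/well, exposed to compounds plus 20 nM camptothecin for at least 48 h at 37 C; viability read as ATP content by CellTiter-Glo luminescence.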
HT1080-NT tox – kills 2HG-producing HT-1080-NT fibrosarcoma cells; HT-1080-NT fibrosarcoma viability, CellTiter-Glo ATP luminescence, 48 h; Potency, µM (doses to about 46.1 µM), for inactives: top-dose activity, negative = less viability, most hits filed as cytotoxic; 1.6% of 360,000 active;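 further: NT is the 2HG producing partner of a matched IDH1 knockdown line; potency means the concentration at half of the fitted maximal effect; 0% = DMSO-treated cells and -100% = media-only wells without cells; nearly all actives have a fitted effect of over 55% in size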
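HT-1080-NT fibrosarcoma cells (2HG-overproducing), 750 cells/well in RPMI with 5% FBS, dosed after 2 h and incubated 48 h at 37C. CellTiter-Glo luminescence normalized to DMSO and no-cell wells; concentration-response curves fitted and classed.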
DT40 TDP1 no CPT – qHTS for Inhibitors of human tyrosyl-DNA phosphodiesterase 1 (TDP1): qHTS in cells in absence of CPT; 15% of 420,000 active; DT40 Tdp1-/- hTDP1 cells, no CPT, ATP luminescence, 48 h; Potency, µM (series often up to 46.2 µM), inactives show at the highest dose activity change, negative = growth inhibition, actives largely listed as inhibitors; further: potency means the concentration at half of the fitted maximal effect; nearly all actives have a fitted effect of over 55% in size
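Chicken DT40 Tdp1-/- cells stably complemented with human TDP1 were seeded at 400 cells/well with DMSO in place of 20 nM camptothecin. After compound pinning, cells grew at least 48 hr at 37 °C; viability read by CellTiter-Glo luminescence.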
HT1080 IDH1KD tx – HT-1080 IDH1 knockdown cell toxicity (counter line) | HT-1080 IDH1 knockdown viability, ATP luminescence, 48 h | Potency, µM (series often up to 46.1 µM), for the others: at the highest dose activity, negative = toxicity, hits mostly cytotoxic | 2% of 360,000 active;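 further: potency means the concentration at half of the fitted maximal effect; 0% = DMSO wells and -100% = cell-free medium wells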
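Using the IDH1-knockdown HT-1080 line run in the same batch and compound series as the NT line, viability after 48 h at 37 °C was determined by CellTiter-Glo luminescence and expressed as % activity.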
* marks the source's active call; other numbers are inactive results; i = inactive; ? = inconclusive; . = not tested or not shown; ! = not active in a repeat; [ ] = remark or other dose. Unless noted, the call rests on the fitted dose curve; in most records, active means well fitted curve in the direction sought with a large enough effect; inconclusive means small, poorly fitted or top-dose-only effect, or another doubt; inactive means no such curve, though single readings can be large; an effect the other way counts as inactive or inconclusive. Unless noted, on the % scale 0 is the no-effect control and ±100 the full control effect.

SMILES | IL-1B inflam inh | DT40 TDP1 CPT | HT1080-NT tox | DT40 TDP1 no CPT | HT1080 IDH1KD tx
CCc1ccc(NC(=O)CSc2nccn2-c2ccc(F)cc2)cc1 | . | ? | . | -18.2% | .
O=C(/C=C/c1ccco1)NC(=S)Nc1nc(-c2ccc3ccccc3c2)cs1 | -5.2 | 3.26µM* | ? | 4.11µM* | ?
CCCCn1c(O)c(/C=C/C=C/C=Nc2ccccc2)sc1=S | -7.4 | 11.6µM* | -10.0% | 14.6µM* | -8.3%
Cc1ccc(C)c(NC(=O)CCC(=O)OC(C(=O)c2ccccc2)c2ccccc2)c1 (stereo unspecified) | 7.5 | 4.0% | 7.4% | -1.1% | 8.9%
Cn1c(=O)n(CCc2ccccc2)c(=O)c2c1nc1n2CCCN1Cc1ccccc1 | -17.8 | ? | 1.4% | 13µM* | -4.1%[9.24 µM]
O=C(CCCOc1ccccc1)Nc1cccc(S(=O)(=O)N2CCOCC2)c1 | 14.0 | -21.6% | -3.2% | ? | 0.4%
COc1ccc(/C=N/NC(=O)c2ccoc2C)cc1O | -23.8 | 3.9% | -5.3% | -6.7% | -9.0%
CCNc1nc(N)nc(Oc2ccc(OCC(=O)OC)nn2)n1 | . | -0.6% | . | 0.4% | .
NS(=O)(=O)c1ccc(CCN2C(=O)CCC2=O)cc1 | 13.5 | -16.6% | 29.9% | 12.8% | 12.6%
Cc1cc(C(=O)Nc2cccc(C)c2C)c2c(C)nn(-c3cccc(F)c3)c2n1 | . | -2.2% | . | -21.4% | .
O=[N+]([O-])c1ccc(Cl)c(/C=N/NC(=S)Nc2ccccc2)c1 | 46.2 | 11.2µM* | ? | 10µM* | 4.47µM*
CN(C)c1ccc(C=C2C=C(c3ccccc3)OC2=O)cc1 | -12.9 | 18.4µM* | -5.4% | 10.3µM* | -1.6%
CCO[C@@H]1OC(C(=O)N2CCN(C)CC2)=C[C@H](c2coc3ccccc3c2=O)[C@H]1CCCO | -1.0 | 2.2% | 0.6% | -11.0% | -0.9%
O=C(N/C(=C/c1cccc([N+](=O)[O-])c1)C(=O)N1CCCCC1)c1cccs1 | -15.7 | 4.7% | 1.4% | ? | 2.8%
COc1ccc(-c2cc(C(=O)NC3CCCC3)c3ccccc3n2)cc1OC | 20.4 | ? | -3.9% | 14.6µM* | -8.9%
O=C(CCCn1c2ccccc2c(=O)c2ccccc21)Nc1cccc(Cl)c1 | . | ? | . | 16.4µM* | .
O=[N+]([O-])c1ccc(NCCCNS(=O)(=O)c2ccc(Cl)cc2)c(Cl)c1 | 1.1 | 20.6µM* | -11.4% | 20.6µM* | -10.0%
O=C(/C=C/[C@H]1O[C@@H](n2ccc(=O)[nH]c2=O)[C@H](O)[C@@H]1O)NCc1ccc2c(c1)OCO2 | -2.8 | -19.8% | -2.1% | 29.8% | 4.3%
CC(C)c1nc(CNC(=O)C2CCC(=O)N(CCc3cccc(F)c3)C2)cs1 (stereo unspecified) | i | ? | 1.6% | -13.3% | -2.1%
O=C(NC(=S)Nc1ccc(N2CCCCC2)cc1)c1ccc2c(c1)OCCO2 | 0.0 | ? | -0.4% | 16.4µM* | ?
CCc1cccc(NC(=O)C2CCCN(S(=O)(=O)c3cnc[nH]3)C2)c1 (stereo unspecified) | 22.7 | -6.2% | -3.3% | 11.3% | -0.7%
CC(=O)N1c2ccc(S(=O)(=O)NCCC(=O)NC3CCCC(C)C3C)cc2CC1C (stereo unspecified) | -52.4* | -44.8% | -1.2% | ? | -0.8%
CC(=O)Nc1cccc(-c2ccnc3c2CC(C)(C(=O)NCCN(C)C)O3)c1 (stereo unspecified) | 30.4 | 0.7% | 27.0% | -3.1% | 4.7%
COc1ccc(N2CCN(S(=O)(=O)c3ccc(-c4cc(C)no4)s3)CC2)cc1 | -3.5 | -23.7% | 16.7% | 2.8% | 5.1%
COc1ccc2cc(C#N)c(NC(C)C)nc2c1 | -12.2 | -27.9% | -0.5% | ? | -0.6%
NS(=O)(=O)c1ccc(CNc2nc(-c3cccnc3)nc3ccccc23)cc1 | ? | ? | -6.8% | 14.6µM* | -8.9%
